Test results reported in PubChem BioAssay (Tox21).
Where “and” joins values, the source holds several entries; their conditions need not be identical. Equal entries are not always repeated. Inconclusive results are not listed. Calls of active or inactive are those of the source. Unless noted, calls come from the whole dose curve; as a rule, active = well fitted curve in the direction sought with a large enough effect in the repeat runs; inconclusive = weak or mixed curves; inactive = no such curve, though single readings can be large; an effect the other way counts as inactive or inconclusive.

Legend:
[1] = target: Estrogen receptor beta (Homo sapiens) (UniProt Q92731); assay: qHTS assay to identify small molecule agonists of the estrogen receptor beta (ER-beta) signaling pathway (AID 1259377; active = well fitted activation curve with a large enough effect in the signal ratio in the repeat runs, not every such curve was filed as active; the % refers to the signal ratio)
In short: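 HEK293T ER-beta-UAS-bla; 2% charcoal-stripped FBS; cells pre-incubated 6 hr, compound 16 hr, 37C/5% CO2; LiveBLAzer B/G FRET substrate 2 h RT; fluorescence intensity read.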

[2] = target: Estrogen receptor beta (Homo sapiens) (UniProt Q92731); assay: qHTS assay to identify small molecule antagonists of the estrogen receptor beta (ER-beta) signaling pathway (AID 1259378; active = well fitted inhibition curve with a large enough effect in the signal ratio in the repeat runs, not every such curve was filed as active; the % refers to the signal ratio; note: potency is the fitted concentration of half-maximal effect)
In short: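 Antagonist mode: compounds added to beta-lactamase reporter HEK293T ER-beta-UAS cells stimulated with E2 (1nM final), 16 hr at 37C. LiveBLAzer B/G FRET substrate, 2 hours room temperature, fluorescence read-out.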

[3] = qHTS assay to identify small molecule agonists of the androgen receptor (AR) signaling pathway in the presence of an antagonist - cell viability counter screen (AID 1259379);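 note: MDA-kb2 human breast cancer cells carrying an MMTV luciferase reporter; series mostly up to about 92 µM; nearly all actives have a fitted effect of over 25% in size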
In short: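 Cells: MDA-kb2 (MMTV-luc, AR and GR elements), 3,000/well, 5 hr settle. Added: nilutamide 3.0uM final, then compounds (15 conc.). Incubation: 16 hr, 37C, no CO2. Read-out: CellTiter-Fluor, 1 hr, fluorescence.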

[4] = qHTS assay to identify small molecule agonists of the estrogen receptor beta (ER-beta) signaling pathway - cell viability counter screen (AID 1259380); note: nearly all actives have a fitted effect of over 30% in size; note: potency is the fitted concentration of half-maximal effect
In short: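 HEK293T ER-beta-UAS-bla; 2% CS-FBS; 6 hr pre-plate, 16 hr cpd at 37C/5% CO2; LiveBLAzer read first, then CellTiter-Glo 30 min RT, luminescence.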

[5] = target: Androgen receptor (Homo sapiens) (UniProt P10275); assay: qHTS assay to identify small molecule agonists of the androgen receptor (AR) signaling pathway in the presence of an antagonist (AID 1259381; calls by dose curve; note: nearly all actives have a fitted effect of over 15% in size)
In short: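 MDA-kb2 cells, 3,000/well, rested 5hr at 37C/0% CO2 → nilutamide 3.0uM final or buffer → compounds, 15 conc. → 16hr at 37C → ONE-Glo, 30min RT → luminescence.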

[6] = qHTS assay to identify small molecule antagonists of the estrogen receptor beta (ER-beta) signaling pathway - cell viability counter screen (AID 1259382); note: nearly all actives have a fitted effect of over 55% in size; note: potency is the fitted concentration of half-maximal effect;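 for activity change, negative = cytotoxicity: HEK293T cells carrying ER-beta-UAS-bla reporter stimulated with estradiol; series mostly up to about 92 µM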
In short: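 Cells: ER-beta-UAS-bla HEK293T, 2,000/well, 2% CS-FBS, 6 hr settle. Cpd + E2 (1nM final), 16 hr, 37C/5% CO2. Bla FRET substrate 2 hr RT, then CellTiter-Glo 30 min RT, luminescence.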

[7] = target: Estrogen receptor (Homo sapiens) (UniProt P03372); assay: qHTS assay to identify small molecule agonists of the estrogen receptor alpha (ER-alpha) signaling pathway in the presence of an antagonist (AID 1259383; calls by dose curve; note: top concentration of the series differs between compounds; nearly all actives have a fitted effect of over 15% in size)
In short: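 VM7Luc4E2, endog. ER-alpha + 4×ERE-luc; charcoal-stripped FBS, phenol red-free, 5 d; 24hr plating; +10.0nM ICI-182,780 (final); cpds 15 conc, 22hr, 37C/5% CO2; ONE-Glo luminescence.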

[8] = qHTS assay to identify small molecule agonists or antagonists of the thyroid stimulating hormone receptor (TSHR) signaling pathway - wild type cell line counter screen (AID 1259384; calls by dose curve)
In short: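 Counter screen in untransfected Hek293: compounds (15-point titration, triplicate) plus phosphodiesterase inhibitor Ro20-1724 added after 18 h plating; 30 min RT. Intracellular cAMP via competitive d2/cryptate immunoassay, 1 h incubation.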

[9] = qHTS assay to identify small molecule agonists of the estrogen receptor alpha (ER-alpha) signaling pathway in the presence of an antagonist - cell viability counter screen (AID 1259386);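 note: series mostly up to about 92 µM; cells exposed to compounds for 22 h at 37 °C before the viability read; nearly all actives have a fitted effect of over 30% in size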
In short: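 VM7Luc4E2, stripped-serum pre-culture 5 d; 24hr plating; +ICI-182,780 10.0nM final; cpds 15 conc, 22hr, 37C/5% CO2; CellTiter-Fluor added at 21hr, fluorescence 1hr later.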

[10] = target: Progesterone receptor (Homo sapiens) (UniProt P06401); assay: qHTS assay to identify small molecule agonists of the progesterone receptor (PR) signaling pathway (AID 1346784; calls by dose curve; note: nearly all actives have a fitted effect of over 30% in size)
In short: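 Beta-lactamase reporter read-out: after 16 hr compound treatment at 37C and a further 2 hr at room temperature with LiveBLAzer B/G FRET substrate, fluorescence was measured in PR-UAS-bla HEK 293T cells grown in 2% charcoal-stripped serum.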

[11] = target: Progesterone receptor (Homo sapiens) (UniProt P06401); assay: qHTS assay to identify small molecule antagonists of the progesterone receptor (PR) signaling pathway (AID 1346795; active = well fitted inhibition curve with a large enough effect in the signal ratio in the repeat runs, not every such curve was filed as active; the % refers to the signal ratio; note: potency is the fitted concentration of half-maximal effect)
In short: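 Read-out is fluorescence from the LiveBLAzer B/G FRET substrate, cleaved by a UAS-controlled beta-lactamase in PR-UAS-bla HEK293T cells after 16 hr exposure to compound plus 1 nM promegestone (final), followed by 2 hr at room temperature.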

[12] = qHTS assay to identify small molecule antagonists of the progesterone receptor (PR) signaling pathway - cell viability counter screen (AID 1346798);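 note: HEK293T PR-UAS-bla cells stimulated with the agonist R5020; series mostly up to about 92 µM; nearly all actives have a fitted effect of over 50% in size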
In short: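 HEK293T PR-UAS-bla, 2% charcoal-stripped FBS; 4 hr pre-plate; cpd + R5020, 16 h 37C; LiveBLAzer read first; then CellTiter-Glo 30 min RT, luminescence.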

[13] = qHTS assay to identify small molecule antagonists of the TGF-beta/Smad signaling pathway - cell viability counter screen (AID 1346824); note: nearly all actives have a fitted effect of over 50% in size
In short: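 Cytotoxicity counter-screen run in the same wells as the beta-lactamase Smad reporter read: CellTiter-Glo luminescence after 30 min at room temperature. HEK 293T SBE-bla cells had 5 hr compound exposure at 37 C with TGF-beta1 (0.25 ng/mL stock).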

[14] = qHTS assay to identify small molecule agonists of the TGF-beta/Smad signaling pathway (AID 1346859; active = well fitted activation curve with a large enough effect in the signal ratio in the repeat runs, not every such curve was filed as active; the % refers to the signal ratio; note: series mostly up to about 77 µM)
In short: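 SBE-bla HEK 293T, 4,000 cells/well, plated o/n; cpd in DMSO, 5 hr, 37 C/5% CO2; B/G FRET substrate 2 hr RT; ex 405, em 460/530 nm.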

[15] = Human pregnane X receptor (PXR) small molecule agonists, qHTS cell viability counter screen (AID 1346977); note: nearly all actives have a fitted effect of over 50% in size
In short: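 PXR-Luc HepG2, 2,000 cells/well, 5% charcoal-stripped FBS; 5hr settle; cpd 24hr, 37C/5% CO2; CellTiter-Fluor at 23hr, read 1hr later (fluorescence).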

[16] = qHTS assay to identify small molecule agonists of the progesterone receptor (PR) signaling pathway - cell viability counter screen (AID 1346799; calls by dose curve; note: nearly all actives have a fitted effect of over 45% in size)
In short: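 Luminescence from CellTiter-Glo, added after the beta-lactamase FRET read in the same wells, gave cytotoxicity in PR-UAS-bla HEK293T cells treated with compounds for 16 hr at 37C.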

[17] = qHTS assay to identify small molecule agonists of the TGF-beta/Smad signaling pathway - cell viability counter screen (AID 1346829); note: top concentration of the series differs between compounds; nearly all actives have a fitted effect of over 45% in size
In short: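 In parallel with the Smad reporter read, viability of HEK 293T cells stably carrying SBE-bla is quantified by ATP luminescence following 5 hr compound treatment.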

[18] = target: Thyrotropin-releasing hormone receptor (Homo sapiens) (UniProt P34981); assay: qHTS assay to identify small molecule antagonists of the thyrotropin-releasing hormone receptor (TRHR) signaling pathway (AID 1346877; active = well fitted inhibition curve with a large enough effect in the repeat runs, not every such curve was filed as active; note: series mostly up to about 51 µM)
In short: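 Intracellular calcium fluorescence, read kinetically every second over 3 min, reports TRH-evoked signalling in HEK293 cells carrying TRHR. Test compounds were added 5 min ahead of a 1 nM TRH challenge.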

[19] = target: Thyrotropin-releasing hormone receptor (Homo sapiens) (UniProt P34981); assay: qHTS assay to identify small molecule agonists of the thyrotropin-releasing hormone receptor (TRHR) signaling pathway (AID 1346891; calls by dose curve; note: series mostly up to about 58 µM)
In short: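 Intracellular calcium rise, read as fluorescence every second for 3 min, served as the agonist signal in dye-loaded HEK293 cells expressing TRHR; each compound ran at 15 concentrations in triplicate.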

[20] = target: Thyrotropin receptor (Homo sapiens) (UniProt P16473); assay: qHTS assay to identify small molecule antagonists of the thyroid stimulating hormone receptor (TSHR) signaling pathway (AID 1259385; calls by dose curve; note: nearly all actives have a fitted effect of over 20% in size; note: potency is the fitted concentration of half-maximal effect)
In short: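 Antagonist mode: compound-treated TSHR-expressing HEK293 cells were stimulated with 1.5 ng/mL TSH (final) in presence of Ro20-1724 for 30 min at RT. HTRF cAMP detection after 1 h; each compound tested at 15 concentrations, triplicate.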
% is set by controls: 0 for no effect and ±100 for the full control effect.

Estrogen receptor (Homo sapiens), sequence (P03372 whole entry, looked up): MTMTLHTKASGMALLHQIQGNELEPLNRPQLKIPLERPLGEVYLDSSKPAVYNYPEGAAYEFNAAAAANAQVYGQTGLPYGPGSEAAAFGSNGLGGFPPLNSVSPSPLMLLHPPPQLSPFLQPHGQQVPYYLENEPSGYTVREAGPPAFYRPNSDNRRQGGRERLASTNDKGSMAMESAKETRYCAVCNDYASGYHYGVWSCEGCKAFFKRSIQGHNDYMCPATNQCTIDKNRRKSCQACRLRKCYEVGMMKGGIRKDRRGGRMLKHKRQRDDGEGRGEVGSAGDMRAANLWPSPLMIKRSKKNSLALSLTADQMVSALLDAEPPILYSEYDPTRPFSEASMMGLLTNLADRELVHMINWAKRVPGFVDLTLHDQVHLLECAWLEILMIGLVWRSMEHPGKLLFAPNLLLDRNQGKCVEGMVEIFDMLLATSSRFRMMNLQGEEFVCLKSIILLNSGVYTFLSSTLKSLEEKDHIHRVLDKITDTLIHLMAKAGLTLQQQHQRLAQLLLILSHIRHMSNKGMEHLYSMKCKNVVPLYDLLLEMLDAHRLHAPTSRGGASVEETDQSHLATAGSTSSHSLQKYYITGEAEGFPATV
Estrogen receptor beta (Homo sapiens), sequence (Q92731 whole entry, looked up): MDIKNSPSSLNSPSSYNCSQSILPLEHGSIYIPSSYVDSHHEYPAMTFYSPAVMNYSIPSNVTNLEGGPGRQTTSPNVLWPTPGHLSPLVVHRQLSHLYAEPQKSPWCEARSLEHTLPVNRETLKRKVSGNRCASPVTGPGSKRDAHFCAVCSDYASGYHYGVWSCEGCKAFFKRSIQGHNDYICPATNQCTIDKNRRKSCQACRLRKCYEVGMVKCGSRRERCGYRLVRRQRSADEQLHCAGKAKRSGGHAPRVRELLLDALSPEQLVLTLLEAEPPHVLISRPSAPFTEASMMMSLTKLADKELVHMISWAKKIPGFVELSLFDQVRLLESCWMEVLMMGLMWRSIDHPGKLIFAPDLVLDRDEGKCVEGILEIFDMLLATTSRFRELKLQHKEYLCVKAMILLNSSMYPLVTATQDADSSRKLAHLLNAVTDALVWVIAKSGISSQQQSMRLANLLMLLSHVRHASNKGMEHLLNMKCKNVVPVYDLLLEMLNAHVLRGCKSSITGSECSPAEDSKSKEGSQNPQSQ
Thyrotropin receptor (Homo sapiens), sequence (P16473 whole entry, looked up): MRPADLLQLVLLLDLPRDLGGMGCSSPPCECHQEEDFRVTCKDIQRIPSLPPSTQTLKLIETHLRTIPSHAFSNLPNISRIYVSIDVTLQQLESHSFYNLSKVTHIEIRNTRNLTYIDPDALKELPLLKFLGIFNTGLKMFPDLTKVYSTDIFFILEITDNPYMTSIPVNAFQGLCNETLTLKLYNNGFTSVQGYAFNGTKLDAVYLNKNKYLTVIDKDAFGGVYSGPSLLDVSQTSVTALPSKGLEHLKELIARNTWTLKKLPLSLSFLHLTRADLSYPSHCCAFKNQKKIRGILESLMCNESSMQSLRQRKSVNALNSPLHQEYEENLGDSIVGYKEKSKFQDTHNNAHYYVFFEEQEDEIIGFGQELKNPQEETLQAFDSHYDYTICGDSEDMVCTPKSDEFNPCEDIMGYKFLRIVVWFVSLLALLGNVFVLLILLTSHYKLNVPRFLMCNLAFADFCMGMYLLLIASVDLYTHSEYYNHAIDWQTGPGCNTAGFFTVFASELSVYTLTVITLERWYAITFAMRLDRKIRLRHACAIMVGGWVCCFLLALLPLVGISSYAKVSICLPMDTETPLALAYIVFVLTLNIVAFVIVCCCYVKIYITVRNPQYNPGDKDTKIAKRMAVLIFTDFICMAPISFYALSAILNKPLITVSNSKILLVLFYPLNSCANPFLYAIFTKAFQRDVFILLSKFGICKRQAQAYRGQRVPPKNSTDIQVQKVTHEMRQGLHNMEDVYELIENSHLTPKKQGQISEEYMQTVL
Androgen receptor (Homo sapiens), sequence (P10275 whole entry, looked up): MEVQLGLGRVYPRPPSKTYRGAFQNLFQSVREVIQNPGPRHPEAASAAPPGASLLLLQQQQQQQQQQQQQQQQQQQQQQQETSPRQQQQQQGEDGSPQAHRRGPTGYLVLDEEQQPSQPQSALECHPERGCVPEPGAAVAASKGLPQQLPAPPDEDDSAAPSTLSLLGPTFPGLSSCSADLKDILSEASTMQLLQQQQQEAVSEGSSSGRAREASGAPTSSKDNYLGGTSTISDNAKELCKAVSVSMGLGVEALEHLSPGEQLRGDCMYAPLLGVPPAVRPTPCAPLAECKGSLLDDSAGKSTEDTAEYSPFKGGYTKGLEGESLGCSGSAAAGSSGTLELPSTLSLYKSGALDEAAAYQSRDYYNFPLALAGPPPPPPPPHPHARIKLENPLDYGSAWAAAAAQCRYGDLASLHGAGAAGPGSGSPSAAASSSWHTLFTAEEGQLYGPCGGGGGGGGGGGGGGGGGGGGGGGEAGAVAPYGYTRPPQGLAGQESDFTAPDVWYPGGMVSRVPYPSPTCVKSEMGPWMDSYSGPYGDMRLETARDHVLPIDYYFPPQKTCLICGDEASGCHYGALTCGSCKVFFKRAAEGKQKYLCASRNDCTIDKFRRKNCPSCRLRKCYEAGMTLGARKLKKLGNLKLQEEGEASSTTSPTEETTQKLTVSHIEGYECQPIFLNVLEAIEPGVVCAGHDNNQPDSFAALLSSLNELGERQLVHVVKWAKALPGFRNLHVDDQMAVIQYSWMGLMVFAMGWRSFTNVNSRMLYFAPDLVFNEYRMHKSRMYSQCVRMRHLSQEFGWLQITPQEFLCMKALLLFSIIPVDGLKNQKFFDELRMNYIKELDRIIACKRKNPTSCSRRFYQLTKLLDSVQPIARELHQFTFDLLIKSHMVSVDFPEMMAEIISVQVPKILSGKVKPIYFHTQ
Thyrotropin-releasing hormone receptor (Homo sapiens), sequence (P34981 whole entry, looked up): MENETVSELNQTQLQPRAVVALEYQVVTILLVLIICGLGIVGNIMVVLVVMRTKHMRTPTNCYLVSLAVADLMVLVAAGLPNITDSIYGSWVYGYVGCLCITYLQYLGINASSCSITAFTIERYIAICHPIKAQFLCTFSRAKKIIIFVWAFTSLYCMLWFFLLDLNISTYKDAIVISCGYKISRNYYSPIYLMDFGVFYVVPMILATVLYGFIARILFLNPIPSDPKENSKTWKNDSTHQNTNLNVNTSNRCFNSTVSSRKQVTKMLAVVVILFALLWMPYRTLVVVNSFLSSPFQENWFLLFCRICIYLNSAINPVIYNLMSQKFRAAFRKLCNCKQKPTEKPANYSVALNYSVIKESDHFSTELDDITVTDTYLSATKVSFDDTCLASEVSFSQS
Progesterone receptor (Homo sapiens), sequence (P06401 whole entry, looked up): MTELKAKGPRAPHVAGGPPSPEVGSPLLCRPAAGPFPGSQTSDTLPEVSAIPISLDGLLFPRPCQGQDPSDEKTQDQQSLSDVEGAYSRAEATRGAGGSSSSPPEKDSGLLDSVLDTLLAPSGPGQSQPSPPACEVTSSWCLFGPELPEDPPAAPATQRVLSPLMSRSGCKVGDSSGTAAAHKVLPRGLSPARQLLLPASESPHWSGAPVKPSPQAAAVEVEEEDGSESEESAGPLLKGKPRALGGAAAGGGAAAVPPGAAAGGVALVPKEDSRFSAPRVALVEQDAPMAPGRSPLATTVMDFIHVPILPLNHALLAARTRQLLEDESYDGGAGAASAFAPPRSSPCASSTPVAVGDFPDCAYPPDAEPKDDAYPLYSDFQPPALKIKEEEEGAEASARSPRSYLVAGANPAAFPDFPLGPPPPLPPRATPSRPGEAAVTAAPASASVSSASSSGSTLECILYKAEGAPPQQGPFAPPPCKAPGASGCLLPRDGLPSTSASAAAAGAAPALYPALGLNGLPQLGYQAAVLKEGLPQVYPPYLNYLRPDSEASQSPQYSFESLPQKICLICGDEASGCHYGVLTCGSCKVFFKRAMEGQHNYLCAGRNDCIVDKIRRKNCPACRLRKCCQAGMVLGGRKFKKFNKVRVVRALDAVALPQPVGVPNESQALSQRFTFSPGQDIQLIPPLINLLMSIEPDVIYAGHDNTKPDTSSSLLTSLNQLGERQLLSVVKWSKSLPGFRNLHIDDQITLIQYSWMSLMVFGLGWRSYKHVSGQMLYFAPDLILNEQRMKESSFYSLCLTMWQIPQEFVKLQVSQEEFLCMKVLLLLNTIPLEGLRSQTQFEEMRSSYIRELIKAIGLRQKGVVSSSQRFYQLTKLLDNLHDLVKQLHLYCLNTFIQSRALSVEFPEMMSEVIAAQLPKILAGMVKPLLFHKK

CC1CCCCC1
inactive: Potency [1] | Potency [2] | Potency [3] | Potency [4] | Potency [5] | Potency [6] | Potency [7] | outcome [8] | Potency [9] | outcome [10] | Potency [11] | Potency [12] | Potency [13] | Potency [14] | Potency [15]

CCOC(OCC)C(=O)c1ccccc1
inactive: Potency [1] | Potency [2] | Potency [3] | Potency [4] | Potency [5] | Potency [6] | Potency [7] | Potency [9] | outcome [10] | Potency [11] | Potency [12] | Potency [16] | Potency [17] | Potency [14] | Potency [18] | Potency [19] | Potency [15]

CCc1ccc(C)nc1
inactive: Potency [1] | Potency [2] | Potency [3] | Potency [4] | Potency [5] | Potency [6] | Potency [7] | outcome [8] | outcome [10] | Potency [12] | Potency [13] | Potency [17] | Potency [14] | Potency [15]

CCCCOCC
inactive: Potency [1] | Potency [2] | Potency [3] | Potency [4] | Potency [5] | Potency [6] | outcome [8] | Potency [20] | outcome [10] | Potency [11] | Potency [12] | Potency [16] | Potency [13] | Potency [17] | Potency [14] | Potency [15]

CC(C)=CC1CC(C)CCO1 (stereo unspecified)
inactive: Potency [1] | Potency [2] | Potency [3] | Potency [4] | Potency [6] | Potency [7] | outcome [8] | Potency [20] | Potency [9] | outcome [10] | Potency [11] | Potency [12] | Potency [16] | Potency [13] | Potency [17] | Potency [14] | Potency [18] | Potency [19] | Potency [15]

CC(=O)O[C@@H]1C[C@@H]2CC[C@@]1(C)C2(C)C
inactive: Potency [1] | Potency [2] | Potency [3] | Potency [4] | Potency [5] | Potency [6] | outcome [8] | Potency [20] | Potency [9] | outcome [10] | Potency [11] | Potency [12] | Potency [16] | Potency [13] | Potency [14] | Potency [18] | Potency [19] | Potency [15]

CCN(CC)CCOC(=O)C1(C2CCCCC2)CCCCC1
inactive: Potency [1] | Potency [2] | Potency [3] | Potency [5] | Potency [7] | outcome [8] | Potency [9] | outcome [10] | Potency [11] | Potency [14] | Potency [18] | Potency [19]
active: Potency [4] 26.6 µM | Potency [20] 29.8 µM

CC1=CP(=O)(c2ccccc2)CC1 (stereo unspecified)
inactive: Potency [1] | Potency [2] | Potency [3] | Potency [4] | Potency [5] | Potency [6] | Potency [7] | outcome [8] | Potency [20] | Potency [9] | outcome [10] | Potency [11] | Potency [12] | Potency [16] | Potency [13] | Potency [17] | Potency [14] | Potency [18] | Potency [19] | Potency [15]

c1ccc2c(c1)CCC2
inactive: Potency [1] | Potency [2] | Potency [3] | Potency [4] | Potency [5] | Potency [6] | Potency [7] | outcome [8] | Potency [20] | Potency [9] | outcome [10] | Potency [11] | Potency [12] | Potency [16] | Potency [13] | Potency [17] | Potency [14] | Potency [18] | Potency [19] | Potency [15]

CS(C)(=O)=O
inactive: Potency [1] | Potency [2] | Potency [3] | Potency [4] | Potency [6] | Potency [7] | outcome [8] | Potency [20] | Potency [9] | outcome [10] | Potency [12] | Potency [16] | Potency [13] | Potency [17] | Potency [14] | Potency [18] | Potency [19] | Potency [15]

O=S(O)O
inactive: activation [1] -0.957% [at 19 µM] | activity, negative = inhibition [2] 1.38% [at 19 µM] | activity change, negative = cytotoxicity [3] 1.09% [at 19 µM] | activity change, negative = cytotoxicity [4] -0.0055% [at 19 µM] | activity change, negative = cytotoxicity [6] 4.33% [at 19 µM] | cAMP activity change [8] -1.65% [at 18.9 µM] | activity change, negative = inhibition [20] 0.0817% [at 19 µM] | activity change, negative = cytotoxicity [9] 0.0003% [at 19 µM] | activity change, negative = cytotoxicity [12] -0.356% [at 18.9 µM] | activity change, negative = cytotoxicity [16] -3.11% [at 19 µM] | viability change, negative = cytotoxic [13] 0.444% [at 15.8 µM] | activity change, negative = cytotoxicity [17] -1.2% [at 15.8 µM] | activation [14] -2.31% [at 15.8 µM] | activity, negative = inhibition [18] 0.51% [at 10.5 µM] | activation [19] 0.0945% [at 11.8 µM] | activity change, negative = cytotoxicity [15] 6.89% [at 19 µM]

CCCCC(CC)COC(=O)c1ccc(O)cc1 (stereo unspecified)
active: Potency [2] 21.6 µM and 21.7 µM | Potency [4] 61.1 µM | Potency [6] 68.6 µM | Potency [11] 30.5 µM and 27.3 µM
inactive: Potency [1] | Potency [3] | outcome [8] | Potency [20] | outcome [10] | Potency [12] | Potency [16] | Potency [17] | Potency [14] | Potency [18] | Potency [19]

CCCCOC(=O)C(C)CC (stereo unspecified)
inactive: Potency [1] | Potency [2] | Potency [3] | Potency [4] | Potency [6] | outcome [8] | Potency [20] | Potency [9] | outcome [10] | Potency [16] | Potency [13] | Potency [17] | Potency [14] | Potency [18] | Potency [19] | Potency [15]

CN(C)CCN1CCOCC1
inactive: Potency [1] | Potency [2] | Potency [3] | Potency [4] | Potency [6] | Potency [7] | outcome [8] | Potency [20] | Potency [9] | outcome [10] | Potency [11] | Potency [12] | Potency [13] | Potency [17] | Potency [14] | Potency [18] | Potency [19] | Potency [15]
